The text below walks through data of PubChem BioAssay (EPA / NIEHS).

Active and inactive are the calls of the source. Rule for the calls: active = hit-call score of the fitted dose curve at least 0.9, where 1 is the maximum; inactive = score below 0.9.

A short description of this experiment: ATG_TA_CIS: Attagene CIS-FACTORIAL HepG2 Assay for human TA Basal Promoter (AID 2282964). The settings on record: HepG2 Attagene CIS-factorial TA basal promoter reporter; actives raise or lower the signal. The procedure:
ATG_CIS is a cell-based, multiplexed-readout assay that uses HepG2, a human liver cell line, with measurements taken at 24 hours after chemical dosing in a 24-well plate.ATG_TA_CIS is one of 52 assay component(s) measured or calculated from the ATG_CIS assay. It is designed to make measurements of mRNA induction, a form of inducible reporter, as detected with fluorescence intensity signals by Reverse transcription polymerase chain reaction (RT-PCR) and Capillary electrophoresis technology.Data from the assay component ATG_TA_CIS was analyzed into 1 assay endpoint. This assay endpoint, ATG_TA_CIS, was analyzed with bidirectional fitting relative to DMSO as the negative control and baseline of activity. Using a type of inducible reporter, measures of mRNA for gain or loss-of-signal activity can be used to understand the background control at the transcription factor-level as they relate to the gene . Furthermore, this assay endpoint can be referred to as a secondary readout, because this assay has produced multiple assay endpoints where this one serves a background control function. To generalize the intended target to other relatable targets, this assay endpoint is annotated to the background measurement intended target family, where the subfamily is internal marker.
Human liver HepG2 cells are transiently transfected with multiple reporter transcription units (MRTUs) in 6-well plates using FuGene 6 reagent (Roche; 3 ml FuGene/1 mg DNA). The MRTU constructs are regulated by a cis-regulating element (promoter). […] A major difference between the CIS and TRANS system is that in CIS activities of endogenous TFs are measured, whereas the TRANS assay evaluates changes in activities of exogenous, chimeric NR-Gal4 proteins. […] At the end of 24 hour incubation, total RNA was isolated using TriZol reagent (Invitrogen). The isolated RNA is then reverse-transcribed using oligo(dT) primer and Mo-MLV reverse transcriptase (Invitrogen) with DNAse I (Ambion) treatment for 30 min. The one-tenth of the produced cDNA was amplified by PCR using Taq DNA polymerase (Invitrogen) and two reporter sequence-specific primers. The PCR products were fluorescently labeled by primer extension with 6-arboxyfluorescein (6-FAM) 5'-labeled reporter sequence-specific primer (2 min at 95 C, 20 s at 68 C and 10 min at 72 C) and these products were digested with 5U of HpaI (New England Biolabs) for 2h at 37 C. The fragments were purified using Qiaquick PCR columns (Qiagen), analyzed on an ABI 3130xL genetic analyzer (Applied Biosystems) with peak positions identified by using a set of X-rhodamine (ROX)-labeled MapMarker1000 molecular weight standards (BioVentures). The raw capillary electrophoresis data was processed using Attagraph software (Attagene).
As for `O=[N+]([O-])c1ccc(Cl)cc1`, the result was inactive.
On the same count and under the same terms, to `Nc1ccc(Cl)c(Cl)c1` belongs “inactive”; to `CC(C)C#N`, “inactive”.
Still for that read-out and setting: with `CCOP(=O)(OCC)Oc1ccc([N+](=O)[O-])cc1` the entry was “inactive”; with `CC(C)(c1cc(Cl)c(O)c(Cl)c1)c1cc(Cl)c(O)c(Cl)c1`, “inactive”.
The same measure, in the same setting: to `C=CC(=O)OCCCCOC(=O)C=C` belongs “inactive”; to `O=S(=O)(c1ccccc1)c1ccccc1`, “inactive”; to `O=S(=O)(O)OOS(=O)(=O)O`, “inactive”.
Turning to `CCc1cccc(C)c1N(C(=O)CCl)[C@@H](C)COC`, the compound was classed as inactive.
Take `ClC1=C(Cl)[C@]2(Cl)[C@@H]3[C@@H](Cl)[C@H](Cl)C[C@@H]3[C@@]1(Cl)C2(Cl)Cl`: the result was inactive.
Same read-out and setting: with `C=Cc1cccc(CCl)c1` the entry was “inactive”; with `O=C(O)C(Br)Br`, “inactive”; with `C=CC(=O)OC`, “inactive”.
Same read-out and setting: to `Cl/C=C\CCl` belongs “inactive”; to `O=C1C=CC(=O)C=C1`, “inactive”; to `CC(C)(O)C#N`, “inactive”.
On the same count and under the same terms, with `CCCCNP(N)(N)=S` the entry was “inactive”; with `CC(C)(C)C(=O)CCl`, “inactive”.
For the compound `O=P1(NCCCl)OCCCN1CCCl` (stereo not given), the outcome was inactive.
Consider `CC1OC(C)OC(C)O1` (stereo not given), for which the compound was called inactive.
Same read-out and setting: with `N#CCNCC#N` the entry was “inactive”; with `CCCCCCCCCCCCCCCC[N+](C)(C)C`, “inactive”; with `BrCBr`, “inactive”.
Still for that read-out and setting: with `CC(C)C(=O)Cl` the entry was “inactive”; with `C[N+](C)=CCl`, “inactive”; with `C=CCN(CC=C)C(=O)C(Cl)Cl`, “inactive”.
Same read-out and setting: to `CCC(C)c1cc(C(C)(C)C)cc(-n2nc3ccccc3n2)c1O` (stereo not given) belongs “inactive”.
Take `C=C(Cl)CCl`: the call was inactive.
Still for that read-out and setting: with `O=[N+]([O-])O.O=[N+]([O-])O.[Cd]` the entry was “inactive”.
Still for that read-out and setting: with `C=CC(=O)OCCO` the entry was “inactive”.
Same read-out and setting: with `CN(C)CCC#N` the entry was “inactive”.
In the case of `CC(C)(C)C(O)C(Oc1ccc(-c2ccccc2)cc1)n1cncn1` (stereo not given), the AC50 is 33.4 µM (active).
In the case of `CC(C)CCCCCCCOC(=O)c1ccccc1C(=O)OCCCCCCCC(C)C`, the compound was classed as inactive.
Same read-out and setting: with `CC(C)CCCCCCCOP(=O)(Oc1ccccc1)Oc1ccccc1` the entry was “inactive”.
On the same count and under the same terms, to `N#Cc1cccc(C#N)c1` belongs “inactive”; to `CCOC(=O)COc1ccc(Cl)cc1Cl`, “inactive”.
Same read-out and setting: with `O=[N+]([O-])c1cc([N+](=O)[O-])c2ccccc2c1` the entry was “inactive”; with `CC(C)COP(=O)(OCC(C)C)OCC(C)C`, “inactive”.
Turning to `CCC(C)c1cc([N+](=O)[O-])cc([N+](=O)[O-])c1OC(=O)C=C(C)C` (stereo not given), the AC50 was 100 µM (active).
Turning to `O=c1[nH]c(Cl)c(Cl)cc1Cl`, the outcome was inactive.
